Measurements reported in the supplement of paper PMC11060735.
Where a name gives a salt, the structure may show the parent alone. ± gives the standard deviation of the averaged measurements. In all, about 1,800 compounds were measured (“GFP- (p16Ink4a-) cell count relative to negative-control wells”: median about 0.99, lowest 2% from about 0.5 on). Only a selection was taken, and the lowest values are over-represented in it overall.

test system: mouse p16Ink4a+/- lung fibroblasts (INKBRITE, bleomycin-injured); assay: GFP- (p16Ink4a-) cell count relative to negative-control wells (fold of vehicle); higher = more p16Ink4a- cells surviving; details: 1 µM; 3 days

| Structure (SMILES) | GFP- |
| --- | --- |
| C[C@H](CCC(=O)O)[C@H]1CC[C@H]2[C@@H]3C[C@H](O)[C@@H]4C[C@H](O)CC[C@]4(C)[C@H]3CC[C@]12C [Hyodeoxycholic acid (HDCA)] | 0.901 |
| Cn1ncnc1[C@H]1c2nnc(O)c3cc(F)cc(c23)N[C@@H]1c1ccc(F)cc1 | 0.616 ± 0.066 |
| Cc1cc(NS(=O)(=O)c2ccc(N)cc2)no1 [Sulfamethoxazole] | 0.967 |
| O=C(O)CCNC(=O)c1ccccc1 [Betamipron] | 1.06 |
| Cc1cc(C)c(/C=C2\C(=O)Nc3ccccc32)[nH]1 [Semaxanib] | 0.862 |
| C[N+](C)(C)CC(O)CC(=O)O (stereo not drawn) [Carnitine Hydrochloride, Carnitine (dl) Hydrochloride] | 1.1 |
| CC(=O)SCC(Cc1ccccc1)C(=O)NCC(=O)OCc1ccccc1 (stereo not drawn) [Racecadotril] | 0.972 |
| CC1(C)O[C@@H]2C[C@H]3[C@@H]4CCC5=CC(=O)CC[C@]5(C)[C@@]4(F)[C@@H](O)C[C@]3(C)[C@]2(C(=O)CCl)O1 [Halcinonide] | 1.02 |
| COC(=O)[C@H](Cc1ccccc1)NC(=O)[C@@H](N)CC(=O)O [Aspartame] | 0.966 |
| O=C(O)c1ccccc1 [Benzoic Acid] | 1.05 |
| COc1c2ccoc2cc2oc(=O)ccc12 [Bergapten] | 1.08 |
| Clc1ccc(Nc2nnc(Cc3ccncc3)c3ccccc23)cc1 [Vatalanib] | 0.918 |
| CCN(CC)CCCCNc1ncc2cc(-c3cc(OC)cc(OC)c3)c(NC(=O)NC(C)(C)C)nc2n1 | 0.935 |
| COc1ccc(C[C@H](NC(=O)[C@H](C)NC(=O)CN2CCOCC2)C(=O)N[C@@H](Cc2ccccc2)C(=O)[C@]2(C)CO2)cc1 | 0.791 |
| Cn1c(=O)n(-c2ccc(C(C)(C)C#N)cc2)c2c3cc(-c4cnc5ccccc5c4)ccc3ncc21 [Dactolisib] | 0.74 |
| CNC(=O)[C@H](Cc1ccccc1)NC(=O)[C@H](CC(C)C)[C@H](CSc1cccs1)C(=O)NO [Batimastat] | 1.08 |
| C[C@H](NCc1ccc(OCc2cccc(F)c2)cc1)C(N)=O [Safinamide] | 1.06 |
| Cc1cc(=O)oc2cc(O)ccc12 [7-hydroxy-4-methyl-2H-chromen-2-one] | 1.08 |
| CCNC(=O)c1[nH]nc(-c2cc(Cl)c(O)cc2O)c1-c1ccc(OC)cc1 | 0.89 |
| NC(=O)N1c2ccccc2CC(=O)c2ccccc21 [Oxcarbazepine, Trileptal] | 1.06 |
| CC(C)N(CCC(=O)c1ccc2ccccc2c1)Cc1ccccc1 | 0.897 ± 0.031 |
| C=C1CC[C@H](O)C/C1=C/C=C1\CCC[C@]2(C)[C@@H]([C@H](C)CCCC(C)(C)O)CC[C@@H]12 [Calcidiol] | 1.2 |
| Nc1ccc(S(=O)(=O)Nc2ccccn2)cc1 [Sulfapyridine] | 0.965 |
| CC[C@H]1OC(=O)[C@H](C)[C@@H](O[C@H]2C[C@@](C)(OC)[C@@H](O)[C@H](C)O2)[C@H](C)[C@@H](O[C@@H]2O[C@H](C)C[C@H](N(C)C)[C@H]2O)[C@](C)(O)C[C@@H](C)/C(=N/OCOCCOC)[C@H](C)[C@@H](O)[C@]1(C)O [Roxithromycin] | 0.988 |

| Structure (SMILES) | GFP- |
| --- | --- |
| Cn1cc(-c2ccc3ncc(Cc4ccc5ncccc5c4)n3n2)cn1 | 1.01 |
| O=C(O)CCc1ccc(NCc2cccc(Oc3ccccc3)c2)cc1 | 0.98 |
| CCCC(C)NC(=O)c1ccc(Cl)c(Cl)c1 (stereo not drawn) | 1.14 |
| Cc1nc(O)c2cc(CN(C)c3ccc(C(=O)N[C@@H](CCC(=O)O)C(=O)O)s3)ccc2n1 [Raltitrexed] | 1.01 |
| O=S(=O)(O)c1cc(O)ccc1O [Ethamsylate] | 0.995 |
| COc1cc(Nc2ncc(F)c(Nc3ccc4c(n3)N(COP(=O)(O)O)C(=O)C(C)(C)O4)n2)cc(OC)c1OC [Fostamatinib] | 0.771 |
| C=CC(=O)Nc1cccc(Oc2nc(Nc3ccc(N4CCN(C)CC4)cc3)ncc2Cl)c1 | 0.844 |
| CCOC(=O)[C@H](CCc1ccccc1)N[C@H]1CCc2ccccc2N(CC(=O)O)C1=O [Benazepril] | 1.01 |
| CNC(=O)c1ccc(N2C(=S)N(c3ccc(C#N)c(C(F)(F)F)c3)C(=O)C2(C)C)cc1F [Enzalutamide] | 1.11 |
| CCCC(=O)Nc1cccc(NC(=O)c2ccccc2Br)c1 | 1.03 |
| C#C[C@]1(O)CC[C@H]2[C@@H]3CCc4cc(OC)ccc4[C@H]3CC[C@@]21C [Mestranol] | 1.15 |
| O=C(c1ccc(F)cc1)C1CCN(CCn2c(=O)[nH]c3ccccc3c2=O)CC1 [Ketanserin Tartrate] | 0.924 |
| Cc1[nH]c(/C=C2\C(=O)Nc3ccc(S(=O)(=O)N(C)c4cccc(Cl)c4)cc32)c(C)c1C(=O)N1CCN(C)CC1 | 0.704 |
| CC[C@]1(O)C[C@@H]2CN(CCc3c([nH]c4ccccc34)[C@@](C(=O)OC)(c3cc4c(cc3OC)N(C=O)[C@@H]3C45CCN4CC=C[C@](CC)([C@H]45)[C@@H](OC(C)=O)[C@]3(O)C(=O)OC)C2)C1 (stereo partly drawn) [Vincristine] | 0.699 |
| CCOC(=O)c1c(CSc2ccccc2)n(C)c2cc(Br)c(O)c(CN(C)C)c12 [Arbidol HCl] | 0.933 |
| CC(=O)[C@]1(O)Cc2c(O)c3c(c(O)c2[C@@H](O[C@H]2C[C@H](N)[C@H](O)[C@H](C)O2)C1)C(=O)c1ccccc1C3=O [Idarubicin, Idarubicin Hydrochloride] | 0.224 |
| COc1cc([C@@H]2c3cc4c(cc3[C@@H](O[C@@H]3O[C@@H]5CO[C@@H](C)O[C@H]5[C@H](O)[C@H]3O)[C@H]3COC(=O)[C@H]23)OCO4)cc(OC)c1O [Etoposide] | 0.985 |
| NCC(=O)Nc1ccc(-n2nc(C(F)(F)F)cc2-c2ccc3c(ccc4ccccc43)c2)cc1 | 1.1 |
| N#Cc1ccc2[nH]cc(CCCCN3CCN(c4ccc5oc(C(N)=O)cc5c4)CC3)c2c1 [Vilazodone] | 1.07 |
| COc1cc2nccc(Oc3ccc(NC(=O)Nc4ccc(F)cc4F)c(F)c3)c2cc1OC | 0.466 |
| CC(C)(C)c1nc(-c2cccc(NS(=O)(=O)c3c(F)cccc3F)c2F)c(-c2ccnc(N)n2)s1 [Dabrafenib] | 0.448 |
| Nc1ccc(-c2ccc3ncc4ccc(=O)n(-c5cccc(C(F)(F)F)c5)c4c3c2)cn1 [Torin 2] | 0.456 |
| CCOc1ccc2ccccc2c1C(=O)N[C@@H]1C(=O)N2[C@@H]1SC(C)(C)[C@@H]2C(=O)O [Nafcillin Sodium] | 0.94 |
| Clc1ccc(C(Cn2ccnc2)OCc2ccsc2Cl)c(Cl)c1 (stereo not drawn) [Tioconazole] | 0.993 |
